PubChem BioAssay (EPA / NIEHS)
Calls of active or inactive are those of the source. Rule for the calls: active = hit-call score of the fitted dose curve at least 0.9, where 1 is the maximum; inactive = score below 0.9.

How the values were obtained:
[1] = APR_HepG2_P-H2AX_72hr: Apredica 72-hour HepG2 Assay for H2AX Phosphorylation (AID 2282916); conditions: imaging, actives raise or lower the signal;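 note: phospho-histone H2A.x immunostain intensity per cell marking DNA damage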
Summary of the method: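 Following 72 hr treatment with 0.39–200 uM compound, HepG2 cells were formaldehyde-fixed, permeabilized and stained for phospho-H2A.x; signal was measured by high-content imaging and fitted bidirectionally against DMSO controls.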

[2] = APR_HepG2_MitoMembPot_72hr: Apredica 72-hour HepG2 Assay for Mitochondrial Membrane Potential (AID 2282917); conditions: imaging, actives raise or lower the signal
Summary of the method: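 HepG2 cells exposed 72 h to compounds at 0.39–200 uM (0.5% v/v DMSO, duplicates); MitoTracker Red CMXRos 250 nM loaded 30 min before 3.7% formaldehyde fixation, imaged by HCS fluorescence. Bidirectional fit versus DMSO.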

[3] = APR_HepG2_MitoticArrest_72hr: Apredica 72-hour HepG2 Assay for Mitotic Arrest (AID 2282918); conditions: high-content imaging, actives raise or lower the signal
Summary of the method: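 HepG2 cells were exposed for 72 hr to compound at 0.39–200 uM (10 concentrations, duplicate) in 0.5% v/v DMSO, fixed in 3.7% formaldehyde, immunostained for phospho-histone H3 with Hoechst 33342 and imaged by high-content fluorescence; bidirectional fits versus DMSO.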

[4] = APR_HepG2_P-H2AX_24hr: Apredica 24-hour HepG2 Assay for H2AX Phosphorylation (AID 2282920); conditions: high-content imaging, actives raise or lower the signal
Summary of the method: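 HepG2 human liver cells were exposed for 24 hr to compounds at 0.39–200 uM in duplicate, with 0.5% v/v DMSO final. Fixed cells were immunostained for phospho-histone H2A.x plus Hoechst 33342, imaged by HCS fluorescence, and fitted bidirectionally against DMSO.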

[5] = APR_HepG2_StressKinase_72hr: Apredica 72-hour HepG2 Assay for Stress Kinase (AID 2282921); conditions: HepG2 stress kinase (phospho-c-Jun) imaging, actives raise or lower the signal
Summary of the method: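 Fluorescence intensity of Cy3-tagged anti-phospho-c-Jun antibody, quantified per cell from Hoechst-defined nuclei across six images per well, served as the read-out following 72 h exposure (0.39–200 uM, 0.5% v/v DMSO).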

[6] = APR_HepG2_StressKinase_24hr: Apredica 24-hour HepG2 Assay for Stress Kinase (AID 2282922); conditions: HepG2 stress kinase (phospho-c-Jun) imaging, actives raise or lower the signal
Summary of the method: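 HepG2 cells exposed 24 hr to compound at 0.39–200 uM (10 concentrations, duplicate), 0.5% v/v DMSO final. Fixed in 3.7% formaldehyde, permeabilized with Triton X-100, immunolabeled for phospho-c-Jun with Hoechst 33342; HCS fluorescence imaging, bidirectional fit versus DMSO.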

[7] = APR_HepG2_p53Act_72hr: Apredica 72-hour HepG2 Assay for p53 Activation (AID 2282923); conditions: high-content imaging, actives raise or lower the signal;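 note: average cellular p53 protein immunofluorescence intensity in HepG2 cells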
Summary of the method: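 HepG2 monolayers receive test compounds in duplicate at ten concentrations (0.39 through 200 uM) for 72 hr. They are then formaldehyde-fixed, antibody-labelled for p53, Hoechst-stained and imaged, with activity fitted bidirectionally versus DMSO.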

[8] = APR_HepG2_NuclearSize_72hr: Apredica 72-hour HepG2 Assay for Nuclear Size (AID 2282925); conditions: high-content imaging, actives raise or lower the signal
Summary of the method: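 HepG2 cells were exposed to compounds at ten concentrations from 0.39 to 200 uM (duplicate, 0.5% DMSO final) for 72 hr. After fixation in 3.7% formaldehyde, nuclei were stained with Hoechst 33342 (2 ug/mL) and imaged at 20x.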

[9] = ATG_CRE_CIS: Attagene CIS-FACTORIAL HepG2 Assay for human cAMP Responsive Element (CRE) binding protein 3 (AID 2282926); conditions: HepG2 CRE cis-reporter, Attagene multiplexed mRNA; actives raise or lower the signal
Summary of the method: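 HepG2 cells transiently transfected with a multiplexed reporter library (CRE-driven unit among them) were dosed for 24 h. Reporter mRNA was quantified by RT-PCR, fluorescent labelling, HpaI digestion and capillary electrophoresis, with bidirectional fitting against DMSO baseline.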

[10] = target: CCAAT/enhancer-binding protein beta (Homo sapiens) (UniProt P17676); assay: ATG_C_EBP_CIS: Attagene CIS-FACTORIAL HepG2 Assay for human CCAAT/Enhancer Binding Protein (C/EBP) beta (AID 2282927); conditions: HepG2 Attagene cis-factorial transcription factor reporter; actives raise or lower the signal
Summary of the method: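 Chemical-treated HepG2 cells (24 h) bearing cis-regulated reporter constructs were processed for total RNA, then reverse transcription, PCR amplification, fluorescent primer extension and fragment analysis; gain- and loss-of-signal were fitted against DMSO.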

[11] = ATG_CMV_CIS: Attagene CIS-FACTORIAL HepG2 Assay for human CMV (Internal Marker) (AID 2282928); conditions: HepG2 CMV promoter reporter, transcription factor profiling; actives raise or lower the signal;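 note: endpoint acts as a background internal control marker rather than a target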
Summary of the method: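 After transient transfection of HepG2 with reporter transcription units driven by cis-regulatory promoters, cells receive test chemical for 24 h. Labeled reporter amplicons, digested with HpaI, are sized and quantified by capillary electrophoresis against DMSO.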

[12] = ATG_DR4_LXR_CIS: Attagene CIS-FACTORIAL HepG2 Assay for human Liver X Receptor (LXR), DR4 submotif (AID 2282929); conditions: HepG2 Attagene DR4 cis-reporter, mRNA transcription; actives raise or lower the signal
Summary of the method: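 HepG2, transient MRTU transfection, cis-element (DR4) promoter; 24 h compound exposure; total RNA → oligo(dT) RT → PCR → 6-FAM primer extension → HpaI cut → CE. Gain/loss vs DMSO, bidirectional fit.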

[13] = target: Aryl hydrocarbon receptor (Homo sapiens) (UniProt P35869); assay: ATG_Ahr_CIS: Attagene CIS-FACTORIAL HepG2 Assay for human Aryl Hydrocarbon Receptor (Ahr) (AID 2282930); conditions: HepG2 AhR cis-factorial reporter transcription; actives raise or lower the signal
Summary of the method: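 Following 24 h of chemical dosing, transfected HepG2 liver cells with cis-driven reporter units were lysed for RNA; reporter mRNA was quantified via RT-PCR and capillary electrophoresis, and responses fitted bidirectionally from DMSO.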

[14] = ATG_AP_1_CIS: Attagene CIS-FACTORIAL HepG2 Assay for human Activator Protein 1 (AP-1) (AID 2282931); conditions: HepG2 Attagene cis-factorial AP-1 reporter mRNA; actives raise or lower the signal
Summary of the method: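 Transient MRTU transfection of HepG2 → 24 h chemical treatment → RNA isolation, RT-PCR, 6-FAM labelling, HpaI digest → capillary electrophoresis. Fit: bidirectional, DMSO negative control.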

[15] = ATG_AP_2_CIS: Attagene CIS-FACTORIAL HepG2 Assay for human Activator Protein 2 (AP-2) (AID 2282932); conditions: HepG2 AP-2 cis-reporter, Attagene transcription factor profiling; actives raise or lower the signal
Summary of the method: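 HepG2 cells were transiently transfected with multiple cis-promoter reporter transcription units and dosed for 24 h. Reporter mRNA was measured by RT-PCR with capillary electrophoresis fluorescence; bidirectional fits relative to DMSO baseline.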

[16] = ATG_BRE_CIS: Attagene CIS-FACTORIAL HepG2 Assay for human Bone Morphogenetic Protein (BMP) Response Element (BRE) (AID 2282933); conditions: HepG2 BMP response element reporter, Attagene transcription factor profiling; actives raise or lower the signal
Summary of the method: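 After a 24 h chemical treatment, transiently transfected HepG2 cells were lysed for RNA; reporter transcripts were quantified by fluorescent RT-PCR and capillary electrophoresis, normalised to DMSO.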

[17] = target: Retinoic acid receptor alpha (Homo sapiens) (UniProt P10276); assay: ATG_DR5_RAR_CIS: Attagene CIS-FACTORIAL HepG2 Assay for human Retinoic Acid Receptor Alpha (RARE), DR5 submotif (AID 2282934); conditions: HepG2 Attagene cis-factorial RARE DR5 reporter, mRNA; actives raise or lower the signal;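 for AC50: reporter responds to endogenous RAR alpha beta and gamma in HepG2 not RARA alone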
Summary of the method: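 Transfected HepG2 reporter cells are exposed to chemicals for 24 h. Then RNA is extracted and the DR5 element reporter transcript is measured by RT-PCR and capillary electrophoresis, with bidirectional curve fitting relative to DMSO.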

[18] = target: Transcription factor E2F1 (Homo sapiens) (UniProt Q01094); assay: ATG_E2F_CIS: Attagene CIS-FACTORIAL HepG2 Assay for human E2F Transcription Factor 1 (AID 2282935); conditions: HepG2 Attagene cis-reporter, E2F reporter RNA transcripts; actives raise or lower the signal
Summary of the method: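 HepG2 cells transiently transfected with multiplexed cis-element reporter units, dosed for 24 h. Reporter mRNA measured by RT-PCR, 6-FAM primer-extension labeling, HpaI digestion and capillary electrophoresis; bidirectional fit versus DMSO baseline.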

[19] = APR_HepG2_MitoMass_72hr: Apredica 72-hour HepG2 Assay for Mitochondrial Mass (AID 2282924); conditions: high-content imaging, actives raise or lower the signal;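 note: MitoTracker Red CMXRos stain intensity per cell imaged as mitochondrial mass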
Summary of the method: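 HepG2 cells were exposed for 72 hr to compounds at 0.39–200 uM (ten concentrations, duplicate, 0.5% v/v DMSO final). Live cells were stained with 250 nM MitoTracker Red CMXRos for 30 min, then fixed in 3.7% formaldehyde and imaged by HCS fluorescence.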

Measured: AC50

Chain of CCAAT/enhancer-binding protein beta (Homo sapiens) (P17676 whole entry, looked up, the tested form may be a part): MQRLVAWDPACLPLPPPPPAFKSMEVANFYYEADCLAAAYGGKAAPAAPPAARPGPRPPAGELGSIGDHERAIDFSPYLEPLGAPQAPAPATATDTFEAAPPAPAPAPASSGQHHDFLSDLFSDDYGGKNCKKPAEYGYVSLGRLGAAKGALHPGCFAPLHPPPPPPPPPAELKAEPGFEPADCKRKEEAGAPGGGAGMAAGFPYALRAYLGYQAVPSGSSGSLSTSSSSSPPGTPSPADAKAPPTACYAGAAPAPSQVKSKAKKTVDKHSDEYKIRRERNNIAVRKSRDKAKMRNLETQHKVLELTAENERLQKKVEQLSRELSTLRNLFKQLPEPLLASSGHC
Chain of Transcription factor E2F1 (Homo sapiens) (Q01094 whole entry, looked up): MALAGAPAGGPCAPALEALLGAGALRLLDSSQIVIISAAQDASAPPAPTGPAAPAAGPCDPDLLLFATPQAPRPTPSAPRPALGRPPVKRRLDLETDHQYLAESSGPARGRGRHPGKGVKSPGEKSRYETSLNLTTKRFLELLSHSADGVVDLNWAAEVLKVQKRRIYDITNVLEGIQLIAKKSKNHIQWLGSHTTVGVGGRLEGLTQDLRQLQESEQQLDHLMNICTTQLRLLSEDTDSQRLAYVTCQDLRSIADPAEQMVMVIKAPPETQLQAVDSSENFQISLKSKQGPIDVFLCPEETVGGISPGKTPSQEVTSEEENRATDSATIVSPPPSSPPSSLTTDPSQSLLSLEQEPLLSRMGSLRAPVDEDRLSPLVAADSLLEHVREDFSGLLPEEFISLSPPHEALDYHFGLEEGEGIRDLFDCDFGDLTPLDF
Chain of Aryl hydrocarbon receptor (Homo sapiens) (P35869 whole entry, looked up): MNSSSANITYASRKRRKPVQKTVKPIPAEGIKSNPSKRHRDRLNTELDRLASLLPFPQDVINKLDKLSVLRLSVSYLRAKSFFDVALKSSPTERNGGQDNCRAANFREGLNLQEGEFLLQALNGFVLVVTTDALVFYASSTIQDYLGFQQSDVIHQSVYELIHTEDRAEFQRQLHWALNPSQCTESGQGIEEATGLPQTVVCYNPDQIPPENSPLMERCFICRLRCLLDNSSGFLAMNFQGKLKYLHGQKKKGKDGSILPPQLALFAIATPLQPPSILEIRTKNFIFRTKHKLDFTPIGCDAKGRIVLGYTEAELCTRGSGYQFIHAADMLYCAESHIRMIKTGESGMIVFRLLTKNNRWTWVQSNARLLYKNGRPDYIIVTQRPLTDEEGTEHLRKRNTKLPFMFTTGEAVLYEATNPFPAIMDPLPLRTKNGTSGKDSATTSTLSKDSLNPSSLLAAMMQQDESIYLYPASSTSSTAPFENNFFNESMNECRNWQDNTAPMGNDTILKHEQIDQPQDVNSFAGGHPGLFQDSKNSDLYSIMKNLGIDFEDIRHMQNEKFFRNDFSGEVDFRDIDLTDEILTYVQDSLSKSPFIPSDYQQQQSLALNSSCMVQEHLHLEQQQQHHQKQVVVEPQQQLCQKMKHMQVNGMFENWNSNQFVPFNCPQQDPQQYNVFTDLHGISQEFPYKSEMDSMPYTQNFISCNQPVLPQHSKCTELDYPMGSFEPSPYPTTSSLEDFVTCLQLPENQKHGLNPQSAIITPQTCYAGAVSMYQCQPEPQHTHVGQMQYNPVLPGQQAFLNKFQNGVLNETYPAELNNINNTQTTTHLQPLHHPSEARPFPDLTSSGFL
Chain of Retinoic acid receptor alpha (Homo sapiens) (P10276 whole entry, looked up): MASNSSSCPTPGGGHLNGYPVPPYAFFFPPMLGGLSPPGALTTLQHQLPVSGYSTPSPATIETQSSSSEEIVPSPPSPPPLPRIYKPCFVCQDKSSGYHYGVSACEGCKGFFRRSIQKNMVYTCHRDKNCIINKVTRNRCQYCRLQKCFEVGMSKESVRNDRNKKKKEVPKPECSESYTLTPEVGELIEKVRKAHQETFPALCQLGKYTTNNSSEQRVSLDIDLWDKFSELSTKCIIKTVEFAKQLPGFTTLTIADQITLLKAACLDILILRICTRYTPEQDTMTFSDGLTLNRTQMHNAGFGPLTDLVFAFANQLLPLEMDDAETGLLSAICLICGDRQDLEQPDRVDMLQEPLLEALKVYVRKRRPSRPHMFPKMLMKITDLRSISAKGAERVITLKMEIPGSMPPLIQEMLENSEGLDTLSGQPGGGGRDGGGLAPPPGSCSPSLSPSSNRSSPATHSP

CCCOc1nn(C(=O)NS(=O)(=O)c2ccccc2C(=O)OC)c(=O)n1C
not listed: [19]
inactive: all other assays above

CC(=NC#N)N(C)Cc1ccc(Cl)nc1
not listed: [18]
inactive: all other assays above

CN(C)NC(=O)CCC(=O)O
not listed: [19]
inactive: all other assays above

CCCCOC(=O)[C@@H](C)Oc1ccc(Oc2ccc(C#N)cc2F)cc1
not listed: [17] | [18] | [19]
inactive: all other assays above

CCOP(=S)(OCC)Oc1ccc([N+](=O)[O-])cc1
active: [10] 13.5 µM | [13] 30.9 µM | [14] 82.6 µM
not listed: [11] | [19]
inactive: all other assays above

CCC(=O)Nc1ccc(Cl)c(Cl)c1
active: [11] 22.9 µM
inactive: all other assays above

CC(C)N(C(=O)SCC(Cl)=C(Cl)Cl)C(C)C
active: [9] 15.6 µM | [10] 10.8 µM | [17] 29.1 µM
not listed: [13] | [18] | [19]
inactive: all other assays above

CON=C(C(=O)OC)c1ccccc1CON=C(C)c1cccc(C(F)(F)F)c1
active: [10] 66.7 µM | [12] 24 µM | [16] 25 µM
not listed: [19]
inactive: all other assays above

CCNc1nc(Cl)nc(NC(C)(C)C#N)n1
not listed: [11] | [17] | [18] | [19]
inactive: all other assays above

CCOP(=S)(OCC)Oc1cc(C)nc(C(C)C)n1
active: [11] 29.8 µM | [12] 50 µM | [13] 16.3 µM
not listed: [17] | [19]
inactive: all other assays above

CC(Oc1cccc(Cl)c1)C(=O)O (stereo not given)
not listed: [19]
inactive: all other assays above

CNc1cnn(-c2cccc(C(F)(F)F)c2)c(=O)c1Cl
active: [9] 19.7 µM | [14] 29.5 µM | [16] 17.8 µM
not listed: [11] | [19]
inactive: all other assays above

CCOP(=S)(Oc1cnc(C(C)(C)C)nc1)OC(C)C (stereo not given)
active: [10] 2.22 µM | [12] 12.9 µM | [14] 62.2 µM | [16] 50 µM | [17] 12 µM
not listed: [11] | [19]
inactive: all other assays above

Cc1cc(C2CC2)nc(Nc2ccccc2)n1
active: [1] 51.8 µM | [3] 70.1 µM | [9] 18 µM | [14] 32.2 µM | [16] 33.5 µM | [17] 12.3 µM
not listed: [11] | [13] | [18]
inactive: all other assays above
